Assay results reported in the supplement of paper PMC11732987, “Enantioselective OTUD7B fragment discovery through chemoproteomics screening and high-throughput optimisation” (Communications Chemistry, 2025).

Key:
Experiment in all cases: log2 ratio of Biotin-Ahx-Ub-VS probe labelling (fragment/DMSO); higher = less target engagement (more negative = stronger competition), active = hit call of the paper (q ≤ 0.05, log2 ratio ≤ -1)
Details in all cases: compound concentration: 200 uM; treatment time: 3 h
USP34 = USP34 (UniProt Q70CQ2)
USP34, sequence (Q70CQ2 whole entry, the tested form may be a part): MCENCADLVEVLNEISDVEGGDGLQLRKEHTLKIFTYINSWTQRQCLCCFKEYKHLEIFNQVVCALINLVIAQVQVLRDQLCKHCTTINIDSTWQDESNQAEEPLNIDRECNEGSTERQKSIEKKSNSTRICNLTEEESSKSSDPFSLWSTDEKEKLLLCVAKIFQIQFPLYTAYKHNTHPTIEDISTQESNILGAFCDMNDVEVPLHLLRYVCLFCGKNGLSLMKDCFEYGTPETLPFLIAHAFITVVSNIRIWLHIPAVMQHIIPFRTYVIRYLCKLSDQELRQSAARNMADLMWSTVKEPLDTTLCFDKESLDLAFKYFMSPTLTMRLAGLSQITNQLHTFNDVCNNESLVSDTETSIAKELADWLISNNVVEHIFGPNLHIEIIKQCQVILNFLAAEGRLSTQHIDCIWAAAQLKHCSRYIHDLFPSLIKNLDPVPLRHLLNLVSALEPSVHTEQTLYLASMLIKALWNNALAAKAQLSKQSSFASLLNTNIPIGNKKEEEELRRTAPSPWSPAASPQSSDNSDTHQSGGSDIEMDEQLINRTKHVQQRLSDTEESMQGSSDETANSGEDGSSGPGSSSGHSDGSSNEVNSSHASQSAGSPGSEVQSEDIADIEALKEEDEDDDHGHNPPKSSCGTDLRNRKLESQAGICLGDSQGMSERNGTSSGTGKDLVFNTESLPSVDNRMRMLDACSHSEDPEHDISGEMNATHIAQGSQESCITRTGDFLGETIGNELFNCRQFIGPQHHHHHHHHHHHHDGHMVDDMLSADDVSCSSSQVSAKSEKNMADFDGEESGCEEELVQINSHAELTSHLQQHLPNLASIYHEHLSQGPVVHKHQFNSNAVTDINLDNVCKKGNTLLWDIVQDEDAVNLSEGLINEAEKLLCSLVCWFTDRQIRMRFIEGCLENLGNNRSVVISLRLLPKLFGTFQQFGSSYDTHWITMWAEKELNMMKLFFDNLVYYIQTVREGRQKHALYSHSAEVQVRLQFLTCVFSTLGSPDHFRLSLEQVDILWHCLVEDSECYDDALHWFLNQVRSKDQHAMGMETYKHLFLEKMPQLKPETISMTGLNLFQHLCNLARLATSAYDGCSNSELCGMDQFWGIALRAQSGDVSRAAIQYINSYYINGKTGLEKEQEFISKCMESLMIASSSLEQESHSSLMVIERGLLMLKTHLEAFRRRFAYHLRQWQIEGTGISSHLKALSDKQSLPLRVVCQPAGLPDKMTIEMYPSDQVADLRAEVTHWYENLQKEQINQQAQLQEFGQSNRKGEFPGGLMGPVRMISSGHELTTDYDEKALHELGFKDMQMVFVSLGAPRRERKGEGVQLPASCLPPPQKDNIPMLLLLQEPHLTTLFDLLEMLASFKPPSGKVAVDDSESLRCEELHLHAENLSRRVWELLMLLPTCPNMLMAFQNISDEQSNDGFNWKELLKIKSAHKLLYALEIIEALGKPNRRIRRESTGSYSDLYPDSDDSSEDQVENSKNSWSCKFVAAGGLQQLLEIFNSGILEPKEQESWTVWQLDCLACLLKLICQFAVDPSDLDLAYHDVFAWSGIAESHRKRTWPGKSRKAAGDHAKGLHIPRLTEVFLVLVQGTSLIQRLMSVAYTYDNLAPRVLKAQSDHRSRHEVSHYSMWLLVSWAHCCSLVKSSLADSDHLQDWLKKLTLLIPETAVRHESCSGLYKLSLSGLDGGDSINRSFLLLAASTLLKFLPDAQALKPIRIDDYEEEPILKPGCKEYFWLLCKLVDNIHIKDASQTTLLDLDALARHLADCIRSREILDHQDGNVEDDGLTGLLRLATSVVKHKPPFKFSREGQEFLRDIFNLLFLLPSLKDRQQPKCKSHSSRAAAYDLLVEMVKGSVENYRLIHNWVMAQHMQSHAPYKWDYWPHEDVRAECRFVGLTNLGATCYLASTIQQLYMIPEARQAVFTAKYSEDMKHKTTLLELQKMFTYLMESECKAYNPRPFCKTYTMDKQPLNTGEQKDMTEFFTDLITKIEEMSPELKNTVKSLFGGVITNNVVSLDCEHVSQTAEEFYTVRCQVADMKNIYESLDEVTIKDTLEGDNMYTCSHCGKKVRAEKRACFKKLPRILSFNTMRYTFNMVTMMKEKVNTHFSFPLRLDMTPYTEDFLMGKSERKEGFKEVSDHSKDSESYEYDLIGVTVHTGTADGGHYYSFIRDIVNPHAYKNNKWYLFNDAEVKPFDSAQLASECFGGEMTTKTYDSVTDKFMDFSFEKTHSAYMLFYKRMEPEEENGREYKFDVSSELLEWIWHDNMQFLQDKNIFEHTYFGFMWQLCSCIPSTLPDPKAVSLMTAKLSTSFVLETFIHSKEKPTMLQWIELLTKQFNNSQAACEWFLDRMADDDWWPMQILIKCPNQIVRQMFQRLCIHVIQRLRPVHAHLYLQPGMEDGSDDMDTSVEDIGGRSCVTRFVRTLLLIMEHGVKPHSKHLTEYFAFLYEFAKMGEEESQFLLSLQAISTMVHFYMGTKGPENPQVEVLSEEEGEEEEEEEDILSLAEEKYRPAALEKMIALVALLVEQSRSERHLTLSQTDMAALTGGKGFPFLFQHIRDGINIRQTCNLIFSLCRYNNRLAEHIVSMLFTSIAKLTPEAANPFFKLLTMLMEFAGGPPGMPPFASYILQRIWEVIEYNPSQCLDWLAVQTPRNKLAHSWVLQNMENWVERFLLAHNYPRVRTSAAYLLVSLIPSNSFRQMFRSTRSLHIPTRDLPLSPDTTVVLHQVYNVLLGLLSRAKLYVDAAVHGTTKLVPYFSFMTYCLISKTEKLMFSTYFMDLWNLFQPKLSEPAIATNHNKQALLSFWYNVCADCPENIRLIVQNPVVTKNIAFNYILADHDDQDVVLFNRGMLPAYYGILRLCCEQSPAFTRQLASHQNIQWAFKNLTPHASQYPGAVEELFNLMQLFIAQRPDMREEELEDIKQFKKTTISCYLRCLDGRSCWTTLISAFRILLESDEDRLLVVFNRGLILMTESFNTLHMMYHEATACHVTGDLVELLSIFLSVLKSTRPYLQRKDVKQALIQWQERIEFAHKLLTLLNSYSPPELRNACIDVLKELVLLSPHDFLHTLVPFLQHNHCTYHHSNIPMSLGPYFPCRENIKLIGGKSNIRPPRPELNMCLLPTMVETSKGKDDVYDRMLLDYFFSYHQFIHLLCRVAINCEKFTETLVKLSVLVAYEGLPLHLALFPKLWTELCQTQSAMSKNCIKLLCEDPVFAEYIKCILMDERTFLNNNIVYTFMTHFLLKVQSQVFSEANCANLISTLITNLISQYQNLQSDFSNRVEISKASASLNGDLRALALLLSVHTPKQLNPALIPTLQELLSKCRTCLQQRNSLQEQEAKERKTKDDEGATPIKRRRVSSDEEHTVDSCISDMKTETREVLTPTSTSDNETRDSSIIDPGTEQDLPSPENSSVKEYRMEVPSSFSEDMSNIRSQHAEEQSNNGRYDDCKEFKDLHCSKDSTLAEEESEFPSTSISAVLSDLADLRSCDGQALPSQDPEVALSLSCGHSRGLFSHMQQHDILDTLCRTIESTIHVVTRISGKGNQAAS
How it was run: (§1)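 HEK293T lysate, 495 µg per sample in Tris/CHAPS/IGEPAL buffer with protease inhibitors, was treated in triplicate with fragment at 200 µM or vehicle for 3 h and then with Biotin-Ahx-Ub-VS at 0.5 µM final for 1 h. Labelled DUBs were NeutrAvidin-enriched, digested with LysC and trypsin, and run by diaPASEF LC-MS/MS. Spectronaut label-free quantities were global-median-normalised, and values are average log2 fragment/vehicle ratios by unpaired t-test on proteins with ≥2 unique peptides.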

USP36 = target: T1, USP36 (UniProt Q9P275)
T1 sequence (whole entry): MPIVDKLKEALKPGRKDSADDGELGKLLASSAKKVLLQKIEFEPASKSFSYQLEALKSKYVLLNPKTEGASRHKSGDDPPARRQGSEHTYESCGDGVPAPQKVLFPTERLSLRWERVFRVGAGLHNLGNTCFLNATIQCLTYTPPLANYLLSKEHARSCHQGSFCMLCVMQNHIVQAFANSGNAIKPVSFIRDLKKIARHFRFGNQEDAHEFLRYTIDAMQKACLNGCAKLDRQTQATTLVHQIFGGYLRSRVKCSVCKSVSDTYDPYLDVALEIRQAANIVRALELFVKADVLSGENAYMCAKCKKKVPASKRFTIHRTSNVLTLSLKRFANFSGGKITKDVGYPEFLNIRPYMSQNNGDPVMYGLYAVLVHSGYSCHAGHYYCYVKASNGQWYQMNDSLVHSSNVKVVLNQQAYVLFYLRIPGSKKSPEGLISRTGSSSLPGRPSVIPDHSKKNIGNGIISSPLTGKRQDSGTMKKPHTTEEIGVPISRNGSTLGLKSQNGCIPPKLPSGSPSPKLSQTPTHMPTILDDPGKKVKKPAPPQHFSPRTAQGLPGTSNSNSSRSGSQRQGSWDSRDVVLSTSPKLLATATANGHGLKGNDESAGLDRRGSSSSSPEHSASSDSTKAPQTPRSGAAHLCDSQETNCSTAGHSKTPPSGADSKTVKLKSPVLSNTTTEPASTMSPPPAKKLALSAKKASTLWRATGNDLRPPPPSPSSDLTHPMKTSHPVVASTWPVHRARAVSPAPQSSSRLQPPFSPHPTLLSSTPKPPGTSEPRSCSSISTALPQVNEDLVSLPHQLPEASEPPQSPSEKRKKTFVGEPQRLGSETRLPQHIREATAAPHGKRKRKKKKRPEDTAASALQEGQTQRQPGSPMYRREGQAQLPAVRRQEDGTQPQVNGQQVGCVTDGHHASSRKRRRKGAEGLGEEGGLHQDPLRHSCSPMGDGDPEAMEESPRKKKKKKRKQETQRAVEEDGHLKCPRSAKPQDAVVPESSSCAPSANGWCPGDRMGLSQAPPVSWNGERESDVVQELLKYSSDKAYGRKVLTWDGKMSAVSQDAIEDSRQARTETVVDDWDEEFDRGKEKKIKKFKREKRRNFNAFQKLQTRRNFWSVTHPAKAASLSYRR
How it was run: as §1

USP38 = target: T2, USP38 (UniProt Q8NB14)
T2 sequence (whole entry): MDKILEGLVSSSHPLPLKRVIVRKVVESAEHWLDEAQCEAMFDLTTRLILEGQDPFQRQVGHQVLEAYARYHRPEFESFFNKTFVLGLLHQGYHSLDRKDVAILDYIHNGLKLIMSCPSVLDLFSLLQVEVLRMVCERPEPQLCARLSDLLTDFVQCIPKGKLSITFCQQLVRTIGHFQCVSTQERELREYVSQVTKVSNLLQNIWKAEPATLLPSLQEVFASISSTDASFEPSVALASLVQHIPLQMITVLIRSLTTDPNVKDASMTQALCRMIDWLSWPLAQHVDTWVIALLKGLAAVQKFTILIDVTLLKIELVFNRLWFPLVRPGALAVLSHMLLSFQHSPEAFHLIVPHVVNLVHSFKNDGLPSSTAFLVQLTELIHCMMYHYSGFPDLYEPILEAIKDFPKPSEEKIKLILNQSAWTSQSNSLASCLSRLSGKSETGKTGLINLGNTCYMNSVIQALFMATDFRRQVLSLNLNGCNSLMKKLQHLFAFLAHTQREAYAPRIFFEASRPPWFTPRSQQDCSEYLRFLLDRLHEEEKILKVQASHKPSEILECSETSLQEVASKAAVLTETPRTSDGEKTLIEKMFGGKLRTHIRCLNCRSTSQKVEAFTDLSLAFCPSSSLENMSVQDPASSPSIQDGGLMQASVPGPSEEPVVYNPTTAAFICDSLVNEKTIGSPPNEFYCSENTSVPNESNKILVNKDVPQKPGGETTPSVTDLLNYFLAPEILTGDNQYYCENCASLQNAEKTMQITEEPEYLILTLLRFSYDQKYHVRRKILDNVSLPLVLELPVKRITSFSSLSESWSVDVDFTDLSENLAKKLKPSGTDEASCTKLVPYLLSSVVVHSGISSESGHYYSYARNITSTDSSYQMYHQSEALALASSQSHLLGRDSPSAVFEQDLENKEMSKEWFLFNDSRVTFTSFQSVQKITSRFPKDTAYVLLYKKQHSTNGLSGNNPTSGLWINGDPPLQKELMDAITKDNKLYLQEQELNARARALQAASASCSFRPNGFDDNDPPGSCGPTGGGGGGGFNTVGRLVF
How it was run: as §1

USP39 = target: T3, USP39 (UniProt Q53GS9)
T3 sequence (whole entry): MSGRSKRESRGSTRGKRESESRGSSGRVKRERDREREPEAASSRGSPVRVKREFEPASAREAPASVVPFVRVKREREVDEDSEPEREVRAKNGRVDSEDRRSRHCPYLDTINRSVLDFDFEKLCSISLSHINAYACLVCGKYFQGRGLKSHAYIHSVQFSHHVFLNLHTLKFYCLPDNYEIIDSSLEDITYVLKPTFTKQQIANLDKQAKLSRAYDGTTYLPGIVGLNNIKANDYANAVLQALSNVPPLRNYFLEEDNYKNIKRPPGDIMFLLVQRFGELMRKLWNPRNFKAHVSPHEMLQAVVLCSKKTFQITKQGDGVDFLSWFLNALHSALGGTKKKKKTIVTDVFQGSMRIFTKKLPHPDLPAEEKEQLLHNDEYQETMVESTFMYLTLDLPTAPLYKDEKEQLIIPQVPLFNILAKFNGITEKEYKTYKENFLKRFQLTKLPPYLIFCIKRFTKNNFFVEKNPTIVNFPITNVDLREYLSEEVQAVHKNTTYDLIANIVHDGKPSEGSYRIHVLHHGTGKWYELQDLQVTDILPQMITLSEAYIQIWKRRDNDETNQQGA
How it was run: as §1

USP4 = target: T4, USP4 (UniProt Q13107)
T4 sequence (whole entry): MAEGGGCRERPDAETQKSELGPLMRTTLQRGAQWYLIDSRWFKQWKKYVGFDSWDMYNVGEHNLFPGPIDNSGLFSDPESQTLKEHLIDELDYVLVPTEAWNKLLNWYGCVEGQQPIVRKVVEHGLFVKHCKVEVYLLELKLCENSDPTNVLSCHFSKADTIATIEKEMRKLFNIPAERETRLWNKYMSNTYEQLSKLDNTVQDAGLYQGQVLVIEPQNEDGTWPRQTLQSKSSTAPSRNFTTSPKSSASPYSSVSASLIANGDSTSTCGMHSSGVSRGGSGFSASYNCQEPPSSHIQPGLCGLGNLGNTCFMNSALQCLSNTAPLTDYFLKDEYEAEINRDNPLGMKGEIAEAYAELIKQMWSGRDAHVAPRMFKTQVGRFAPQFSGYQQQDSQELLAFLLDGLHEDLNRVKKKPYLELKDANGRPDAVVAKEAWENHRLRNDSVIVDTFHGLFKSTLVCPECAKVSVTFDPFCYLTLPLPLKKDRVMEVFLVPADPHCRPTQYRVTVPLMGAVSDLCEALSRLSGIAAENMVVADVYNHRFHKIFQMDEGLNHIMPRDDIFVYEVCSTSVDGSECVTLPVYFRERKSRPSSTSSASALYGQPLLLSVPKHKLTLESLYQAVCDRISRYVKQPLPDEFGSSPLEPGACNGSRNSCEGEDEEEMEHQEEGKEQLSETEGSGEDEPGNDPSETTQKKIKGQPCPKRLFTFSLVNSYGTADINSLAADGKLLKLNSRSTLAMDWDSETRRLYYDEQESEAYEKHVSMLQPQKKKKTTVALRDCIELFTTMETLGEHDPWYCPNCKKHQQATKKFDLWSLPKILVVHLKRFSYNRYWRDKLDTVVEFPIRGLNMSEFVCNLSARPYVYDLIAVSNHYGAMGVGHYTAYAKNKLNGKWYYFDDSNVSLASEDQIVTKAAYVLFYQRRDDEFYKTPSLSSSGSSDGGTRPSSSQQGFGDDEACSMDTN
How it was run: as §1

Measured: log2 ratio of Biotin-Ahx-Ub-VS probe labelling

Cc1cc(NC(=O)CCl)n(-c2ccccc2)n1
inactive: USP34 -0.374 | USP36 -0.0233 | USP38 -0.067 | USP39 -0.12 | USP4 0.0467
